# Shown are actives, neighbours in structure and some others; about 19% of the full set was active somewhere.
# SARS PLpro yeast – blocks SARS-CoV papain-like protease in a yeast assay; Potency, µM (top dose mostly 32.9 µM), for the others: top-dose activity, positive = growth rescue, actives largely listed as activators; S. cerevisiae expressing SARS-CoV PLpro, growth rescue; actives 0.19% (n = 330,000); AID 485353; calls by dose curve; also: potency is read from the fitted curve at half-maximal effect; 0% is about no effect; nearly all actives have a fitted effect of over 55% in size
# Shiga inhibitor – Shiga toxin inhibition | actives 9.2% (n = 290,000) | Vero cells, Shiga toxin protein synthesis inhibition reporter | inhibition, % at 38.7 µM; in the data active = inhibition mostly above about 28%, no sharp cut-off; inactive = mostly below about 43%; also: 0% is about no effect
# CHX counter – counter-screen hit for Shiga toxin inhibitors, cycloheximide. cell reporter, cycloheximide protein synthesis inhibition counterscreen. max response, %. actives 12% (n = 300,000). AID 2314; in the data active = max response mostly above about 13%, no sharp cut-off; inactive = mostly below about 14%; also: read at 38.3 µM for the half of the compounds with a filed dose; 0% is about no effect
# Pf growth 96h – inhibits malaria parasite growth, 96 h; P. falciparum luciferase reporter growth, 96 h; Potency, µM (highest dose often 28.7 µM), for the others: top-dose activity change, negative = inhibition, hits mostly inhibitors; actives 6.9% (n = 320,000); AID 504834; also: potency is read from the fitted curve at half-maximal effect; % is scaled to controls: 0 for no effect and ±100 for the full control effect
#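 P. falciparum expressing integrated firefly luciferase, in erythrocytes at 2% hematocrit, 0.05% parasitemia, incubated with compounds 96 h at 37 C, 5% CO2. Growth inhibition read as loss of luminescence; two-generation exposure targets delayed-death apicoplast inhibitors.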
# Pf growth 48h – inhibits P. falciparum growth in the first generation, 48 h; Potency, µM (series often up to 28.7 µM), for inactives: at the highest dose activity change, negative = inhibition, hits mostly inhibitors; P. falciparum luciferase growth in erythrocytes, 48 h; actives 5.9% (n = 310,000); also: potency is read from the fitted curve at half-maximal effect; % is scaled to controls: 0 for no effect and ±100 for the full control effect
#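 A one-generation exposure of luciferase-tagged malaria parasites in RPMI 1640/Albumax erythrocyte culture, 37 C and 5% CO2. Inhibition is inferred from decreased luminescence after adding detection reagent.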
# AMA1 RON2 block – disrupts binding of P. falciparum AMA1 to RON2; AlphaScreen AMA1-biotinylated RON2 peptide binding; Potency, µM (top dose mostly 58.2 µM), without a hit: top-dose activity change, negative = inhibition, most hits filed as inhibitors; AID 720542; actives 0.2% (n = 360,000);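 also: potency is read from the fitted curve at half-maximal effect; 0% = vehicle wells and -100% = peptide control; nearly all actives have a fitted effect of over 45% in size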
#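 AMA1 (3D7) with his tag at 25 nM final met compounds first, then biotinylated RON2 peptide at 25 nM; detection used donor plus acceptor beads, 10 µg/mL apiece, read by AlphaScreen after 30 min at room temperature.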
# The depositor's hits bear a star; u = inconclusive; x = no result shown; [ ] = another dose, or the depositor's remark. Unless noted, calls follow the shape of the dose curve; as a rule, active = well fitted curve in the direction sought with a large enough effect; inconclusive = small, poorly fitted or top-dose-only effect, or another doubt; inactive = no such curve, though single readings can be large; an effect the other way counts as inactive or inconclusive.
SMILES,SARS PLpro yeast,Shiga inhibitor,CHX counter,Pf growth 96h,Pf growth 48h,AMA1 RON2 block
O=C(Cc1ccc(Cl)cc1)Nc1ccc(N2CCN(C(=O)c3ccco3)CC2)c(Cl)c1,-1%,13,9,-10%,12µM*,-21%
N=c1cc(C2(O)CCCCC2)n2c(nc3ccccc32)s1,-1%,89*,48*,u,76%,18%
CCCCN1C(=O)N(C)C2NC(=O)NC21 (stereo not given),8%,-3,-4,6%,x,5%
Cc1ccc(-c2nn(-c3ccccc3)cc2C(=O)NCC(c2cccs2)N2CCOCC2)cc1 (stereo not given),-11%,x,x,u,u,-21%
CC(C)(C)c1ccc(C(=O)c2c[nH]c(C(=O)NCC3CCCO3)c2)cc1 (stereo not given),-8%,22,22*,u,u,0%
COc1ccc(N2CCN(C(=O)c3ccc(NS(=O)(=O)c4ccccc4)cc3)CC2)cc1,-11%,35,20*,-23%,u,-5%
CCOC(=O)c1nc2sc3c(c2c(=O)[nH]1)CCC(C)C3 (stereo not given),-3%,-9,5,86%,u,53%
COCCn1c(=N)c(S(=O)(=O)c2ccc(F)cc2)cc2c(=O)n3ccccc3nc21,-3%,-15,-3,22%,6%,-21%
Cc1c(C)n2c(SCC(=O)N3CCOCC3)nnc2[nH]c1=O,6%,x,x,u,u,-8%
CCOc1ccc(C(=O)N(Cc2ccccc2)c2cccc(C)c2)cc1OC,-3%,-5,-3,-41%,-4%,-6%
COc1c(C(=O)NCCSC(C)(C)C)ccc2ccccc12,-2%,39*,13*,u,13%,-16%
Cc1nc2ccc(NC(=O)COc3ccccc3F)cc2s1,-7%,72*,31*,100%,97%,6%
O=C(NCC1CCCO1)Nc1cccc(Cl)c1 (stereo not given),-4%,27*,17*,x,52%,3%
CC1(C(=O)NCc2cccc3ccccc23)CCN1Cc1ccccc1OC(F)F (stereo not given),x,x,x,x,x,-5%
CC(C)C[C@H](NC(=O)c1[nH]cnc1C(=O)Nc1ccc(Cl)cc1)C(=O)OC(C)(C)C,0%,-4,9,13µM*,13µM*,139%
CC1=C(C(=O)Nc2ccc(CC(=O)NCc3ccccc3C)cc2)SCCO1,-2%,55*,22*,u,46%,-5%
Cc1ccc(C)c(OCc2nc3ccc(S(=O)(=O)Nc4c(C)n(C)n(-c5ccccc5)c4=O)cc3[nH]2)c1,0%,-1,-2,5.2µM*,12µM*,19%
COc1ccccc1CCc1nnc(CCC(=O)NCCC2CCCCO2)o1 (stereo not given),x,x,x,x,x,0%
CCC1(c2ccccc2)NC(=O)N(CC(=O)Nc2cccc(S(=O)(=O)N3CCCCC3)c2)C1=O (stereo not given),1%,x,x,u,u,-24%
O=C(O)c1cc(NS(=O)(=O)c2ccc(N3CCCCC3)c([N+](=O)[O-])c2)cc(C(=O)O)c1,-13%,2,-2,-25%,24%,-11%[2.32 µM]
CC1(C)NC(=O)N(CC(O)COc2ccccc2C(=O)Nc2ccccc2)C1=O (stereo not given),3%,-11,-1,13µM*,-10%,9%
C[C@H]1CN([C@@H](C)CO)C(=O)CCCn2cc(nn2)CO[C@@H]1CN(C)C(=O)Nc1ccc2c(c1)OCCO2,x,x,x,x,x,0%
Nc1nc(SCC(=O)Nc2cc(Cl)ccc2Cl)n[nH]1,-3%,x,x,x,x,5%
N#C/C(=C/N1CCOCC1)c1ccccc1,-2%,22,6,7%,50%,0%
CC#CC(=O)N1CCC(CO)(CCc2ccccc2)CC1,0%,63,18*,-2%,-11%,-7%
SMILES,SARS PLpro yeast,Shiga inhibitor,CHX counter,Pf growth 96h,Pf growth 48h,AMA1 RON2 block
Oc1ccc(Nc2ncnc3ccccc23)cc1,0%,19,10,137%,4%,17%
O=S(=O)(Nc1ccn(-c2ccccc2)n1)c1ccc(Br)cc1,-26%,42,16*,x,37%,-8%
O=C1C2C3C=CC(C4CC34)C2C(=O)N1/N=C/c1cccs1 (stereo not given),-30%,49*,51*,3%,-29%,1%
Cc1c(NC(=O)NC2CCCCC2)cccc1[N+](=O)[O-],0%,-13,6,0%,32%,-3%
CN1c2ccsc2/C(=N/Nc2ccc(F)cc2)CS1(=O)=O,-4%,54,27*,u,u,-21%
COC(=O)CCNC(=O)c1ccc2nc(Cc3ccc(OC)c(OC)c3)oc2c1,36%,29*,24*,u,5%,-2%
COc1ccc(CCC(=O)NC2CCCN(Cc3ccc(Cl)cc3)C2)cc1OC (stereo not given),4%,-7,-4,42%,u,0%
CC(C)(CC(=O)O)CC(=O)N1CCN(c2nc3ccc(Cl)cc3s2)CC1,-1%,-5,-1,4%,12%,10%
COc1ccc(/C=C/C2=NN(C)C(=O)CC2)cc1,-8%,54*,34*,251%,408%,-2%
CCN(CC)S(=O)(=O)c1cc(C(=O)Nc2ccccc2[N+](=O)[O-])ccc1Cl,14%,41*,27*,55%,26%,u
Cn1cnnc1SCC(=O)Nc1ccc(Cl)c(S(=O)(=O)N2CCOCC2)c1,2%,-10,-2,u,-24%,-6%
COc1ccc2cc(CCNC(=O)c3ccco3)c(=O)[nH]c2c1,29%,95*,58*,u,72%,2%
O=C(c1cccc(Br)c1)c1coc2ccc(O)cc12,-2%,x,x,296%,213%,-1%
CC(=O)N1CCCC(c2cc(C(=O)Nc3ccccc3)no2)C1 (stereo not given),x,x,x,x,x,-2%
O=C(CCc1nc2ccccc2s1)NCc1ccccc1F,-2%,27,20,24%,26%,0%
O=C(CN1CCCCCC1)Nc1cc(C(F)(F)F)ccc1Cl,-2%,-7,1,0%,6%,-11%
O=C(COc1ccc(F)cc1)Nc1ccc2c(c1)OCCO2,-7%,70*,44*,3%,107%,3%
COc1ccc(C(C(=O)NCc2ccccc2)N(Cc2ccco2)C(=O)c2snc(C(N)=O)c2N)cc1OC (stereo not given),-7%,-9,-4,14%,10µM*,-10%
Fc1ccc(-c2nnc(Cc3ccc(Cl)cc3)o2)cc1,-10%,59*,36*,65%,60%,1%
COc1ccc(N(CC(=O)NCc2ccc(Cl)cc2)S(=O)(=O)c2c(C)noc2C)cc1,0%,-2,-4,8.3µM*,u,1%
CCn1c(CC(=O)Nc2ccccc2)nnc1SCC(=O)NC1CCCC1,3%,-7,-7,u,1%,11%
CCc1ccc(C2=CSC3=NCCN23)cc1,1%,-4,1,1%,-5%,11%
Cc1cc2c3c(c1C)C1(C(=O)N3C(C)(C)CC2C)C(C#N)=C(N)Oc2cc(O)ccc21 (stereo not given),10%,-12,-4,10µM*,x,-7%
COc1ccc(C(=O)NCC(C)C)c(OC)c1,5%,15,12,9.3µM*,u,-22%
